In assay [1] the target is Thyrotropin receptor (Homo sapiens) (UniProt P16473). The experiment in a line: qHTS assay to identify small molecule agonists of the thyroid stimulating hormone receptor (TSHR) signaling pathway (AID 1224843; calls by dose curve; further: nearly all actives have a fitted effect of over 45% in size). The gist of the method:
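TSHR-HEK293 cells in agonist mode, 30 min room-temperature step, then cAMP measured by competitive HTRF (cAMP-d2 with anti-cAMP cryptate) after 1 h at room temperature. Tested at 15 concentrations in triplicate.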

Assay [2] in a line: qHTS assay to identify small molecule agonists of the hypoxia (HIF-1) signaling pathway - cell viability counter screen (AID 1224844; calls by dose curve; further: nearly all actives have a fitted effect of over 50% in size; further: potency means the concentration at half of the fitted maximal effect). A digest of the protocol:
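Tox21 10K compounds were added to HRE-bla ME-180 cells (0.5% dialyzed FBS) and incubated 17 hrs at 37C; ATP-based CellTiter-Glo luminescence then reported cell viability in the same wells.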

A short description of assay [3]: qHTS assay to identify small molecule agonists of H2AX (AID 1224845; active means well fitted activation curve with a large enough effect in the signal ratio in the repeat runs, not every such curve was filed as active; the % refers to the signal ratio). The gist of the method:
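Wild-type CHO-K1 cells, plated overnight, exposed 3hr at 37C to 15 concentrations (0.76% DMSO final). Lysed, then HTRF anti-pH2AX (S139) cryptate and anti-H2AX-d2 antibodies, 24 hr room temperature; 665/620 nm emission read.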

Assay [4] can be described thus: qHTS assay to identify small molecule agonists of H2AX - cell viability counter screen (AID 1224847; calls by dose curve; further: top concentration of the series differs between compounds; nearly all actives have a fitted effect of over 30% in size). A digest of the protocol:
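Wild-type CHO-K1 cells (10% FBS medium) were plated overnight at 37C, exposed to compounds at 15 concentrations for 3 hr at 37C (0.76% DMSO final), and viability was read as CellTiter-Glo luminescence after 30 min at room temperature.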

A short description of assay [5]: qHTS RealTime-Glo MT Cell Viability Assay in HepG2 cells - 24 hour (AID 1224867). Further: nearly all actives have a fitted effect of over 50% in size. The gist of the method: (§1)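 Cells + NanoLuc/prosubstrate dispensed (600 cells/well) → 5 h at 37 C/5% CO2 → compounds in DMSO transferred → 40 h incubation at 37 C, luminescence read at 0, 8, 16, 24, 32, 40 h.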
Assay [6] in a line: qHTS RealTime-Glo MT Cell Viability Assay in HEK293 cells - 32 hour (AID 1224868). Further: nearly all actives have a fitted effect of over 50% in size. Further: potency means the concentration at half of the fitted maximal effect. The gist of the method:
(§2)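 Tox21 10K qHTS, HEK293, 600 cells/well, RealTime-Glo reagent co-dispensed with cells; 5 h preincubation, compound by pintool, 37 C, luminescence at 0–40 h.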

The nature of assay [7]: A CellTox Green Cytotoxicity Assay to monitor cytotoxicity in HEK293 cells - 0 hour (AID 1224869). Further: nearly all actives have a fitted effect of over 50% in size. A digest of the protocol:
(§3)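 Cytotoxicity was tracked continuously in HEK293 cells by a DNA-binding dye excluded from viable cells. Compounds were transferred in DMSO 5 h after seeding; fluorescence was recorded at intervals up to 40 h.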

Assay [8] in a line: qHTS RealTime-Glo MT Cell Viability Assay in HepG2 cells - 40 hour (AID 1224870). Further: nearly all actives have a fitted effect of over 50% in size. A digest of the protocol:
(§4)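 HepG2 cells (600/well) mixed with RealTime-Glo MT reagent, settled 5 h at 37 C/5% CO2 before compound addition. Nonlytic NanoLuc luminescence from viable-cell prosubstrate reduction read repeatedly during 40 h treatment at 37 C.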

Assay [9] in a line: A CellTox Green Cytotoxicity Assay to monitor cytotoxicity in HEK293 cells - 40 hour (AID 1224871). Further: nearly all actives have a fitted effect of over 45% in size. Further: potency means the concentration at half of the fitted maximal effect. A digest of the protocol: as §3
A short description of assay [10]: qHTS RealTime-Glo MT Cell Viability Assay in HEK293 cells - 16 hour (AID 1224872). The gist of the method:
as §2

A short description of assay [11]: qHTS RealTime-Glo MT Cell Viability Assay in HepG2 cells - 8 hour (AID 1224873). Further: nearly all actives have a fitted effect of over 55% in size. The gist of the method: as §4
Assay [12] can be described thus: qHTS RealTime-Glo MT Cell Viability Assay in HEK293 cells - 40 hour (AID 1224874). Further: nearly all actives have a fitted effect of over 50% in size. Further: potency means the concentration at half of the fitted maximal effect. The conditions noted are these: RealTime-Glo luminescence; max response: stronger effect = lower value. A digest of the protocol:
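Nonlytic bioluminescent viability monitoring. HEK293 at 600 cells/well with reagent; 5 h settle; compound transfer by pintool; plates held at 37 C and read at set time points.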

A short description of assay [13]: A CellTox Green Cytotoxicity Assay to monitor cytotoxicity in HEK293 cells - 24 hour (AID 1224875). Further: nearly all actives have a fitted effect of over 45% in size. A digest of the protocol: as §3
Assay [14] is described as follows: qHTS RealTime-Glo MT Cell Viability Assay in HepG2 cells - 32 hour (AID 1224877). Further: nearly all actives have a fitted effect of over 55% in size. The gist of the method: as §1
A short description of assay [15]: A CellTox Green Cytotoxicity Assay to monitor cytotoxicity in HepG2 cells - 40 hour (AID 1224879). Further: nearly all actives have a fitted effect of over 40% in size. Further: potency means the concentration at half of the fitted maximal effect. The gist of the method: (§5)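 Real-time, homogeneous cytotoxicity readout: dead-cell DNA staining by CellTox Green in HepG2 monolayers, fluorescence measured at timed intervals up to 40 h of continuous compound exposure.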
Assay [16] can be described thus: qHTS assay to identify small molecule antagonists of the estrogen related receptor (ERR) signaling pathway from Tox21 library (AID 1224848). Further: nearly all actives have a fitted effect of over 50% in size. Further: potency means the concentration at half of the fitted maximal effect. A digest of the protocol:
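ERR reporter cell line (from NTP) seeded 2,000 cells/well, rested 6 h at 37 C/5% CO2, then pin-dosed with compounds in DMSO. After 18 h at 37 C, ONE-Glo added; luminescence read after 30 min at room temperature.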

The nature of assay [17]: qHTS assay to identify small molecule agonists of the estrogen related receptor (ERR) signaling pathway from Tox21 library (AID 1224849; calls by dose curve; further: nearly all actives have a fitted effect of over 15% in size). Conditions: ERR reporter cell line, ONE-Glo luciferase, 18 h. A digest of the protocol:
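Agonist signal is luciferase luminescence from an ERR reporter cell line treated 18 h at 37 C with DMSO-dissolved compounds, read 30 min after ONE-Glo addition at room temperature.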

Assay [18] can be described thus: A CellTox Green Cytotoxicity Assay to monitor cytotoxicity in HepG2 cells - 16 hour (AID 1224876). Further: nearly all actives have a fitted effect of over 45% in size. A digest of the protocol: as §5
The nature of assay [19]: A CellTox Green Cytotoxicity Assay to monitor cytotoxicity in HepG2 cells - 24 hour (AID 1224878). Further: nearly all actives have a fitted effect of over 45% in size. The gist of the method:
as §5

The nature of assay [20]: qHTS assay to identify small molecule agonists of the hypoxia (HIF-1) signaling pathway (AID 1224846; active means well fitted activation curve with a large enough effect in the signal ratio in the repeat runs, not every such curve was filed as active; the % refers to the signal ratio). The gist of the method: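 Steps: seed ME-180 HRE-bla cells (2,000/well, 0.5% dialyzed FBS); incubate 5 hrs at 37C; pin-transfer compounds or DMSO; incubate 17 hrs; add LiveBLAzer B/G substrate CCF4-AM; measure reporter activation by FRET.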

The source of these data is PubChem BioAssay (Tox21).

Several values for one entry are separate records, joined by “and”; a condition that tells them apart may be missing. Equal entries are not always repeated. Inconclusive results are not listed. The source holds several records for some structures; these can differ, active in one and inactive in another. Activity calls are given as the source filed them. Unless noted, the call rests on the fitted dose curve; in most records, active means well fitted curve in the direction sought with a large enough effect in the repeat runs; inconclusive means weak or mixed curves; inactive means no such curve, though single readings can be large; an effect the other way counts as inactive or inconclusive.
On the % scale 0 is the no-effect control and ±100 the full control effect.

Thyrotropin receptor (Homo sapiens), sequence (P16473 whole entry, looked up): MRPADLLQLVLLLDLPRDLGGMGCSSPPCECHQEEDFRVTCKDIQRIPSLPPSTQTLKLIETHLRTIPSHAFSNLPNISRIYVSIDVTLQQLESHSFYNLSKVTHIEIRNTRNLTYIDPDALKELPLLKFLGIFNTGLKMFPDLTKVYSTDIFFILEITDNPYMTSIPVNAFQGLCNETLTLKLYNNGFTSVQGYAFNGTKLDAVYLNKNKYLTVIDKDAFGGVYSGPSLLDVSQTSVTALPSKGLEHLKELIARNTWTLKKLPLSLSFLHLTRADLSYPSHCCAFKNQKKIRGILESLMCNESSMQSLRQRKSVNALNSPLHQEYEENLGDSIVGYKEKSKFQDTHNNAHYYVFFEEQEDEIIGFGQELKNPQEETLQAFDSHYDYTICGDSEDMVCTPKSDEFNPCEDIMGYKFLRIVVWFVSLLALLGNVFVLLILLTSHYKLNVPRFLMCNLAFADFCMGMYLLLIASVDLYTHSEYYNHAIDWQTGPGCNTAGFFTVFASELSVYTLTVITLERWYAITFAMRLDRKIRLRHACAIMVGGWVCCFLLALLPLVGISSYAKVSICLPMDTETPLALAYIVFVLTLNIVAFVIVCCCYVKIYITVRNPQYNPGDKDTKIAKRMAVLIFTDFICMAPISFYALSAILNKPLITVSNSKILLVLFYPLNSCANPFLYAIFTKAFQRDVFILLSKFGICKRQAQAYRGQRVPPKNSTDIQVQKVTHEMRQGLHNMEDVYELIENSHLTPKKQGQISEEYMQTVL

In the case of `CC(=O)c1ccc(S(=O)(=O)NC(=O)NC2CCCCC2)cc1`, the Potency entry in assay [1], in [2], in assay [3], in [4], in assay [6] and in [7] was “inactive” in each case. For the same compound, the Potency result in [9], in [10], in [13] and in assay [15] was “inactive” each time. For the same compound, the call in assay [5], in assay [8], in assay [11] and in assay [14] was inactive. For the same compound, the max response in assay [12] is 0.507% (inactive) and 8.7% (inactive) and 3.73% (inactive).
With `CCOC(=O)C(C)(C)Oc1ccc(Cl)cc1`, the Potency result in [1], in assay [2], in [3], in assay [16], in [6] and in assay [7] was “inactive” each time. The Potency result in [9], in [10], in [13], in assay [18], in assay [19] and in [15] was “inactive” throughout. Also, the activity change, positive = activation in [17] (at 42.5 µM (top of the series)) is 1.46% (inactive); in assay [17] (at 92.4 µM (top of the series)), 1.63% (inactive) and -0.349% (inactive). The call in assay [5], in assay [8], in assay [11] and in assay [14] was inactive. Besides, the max response in [12] is 0.886% (inactive) and 6.32% (inactive) and -3.11% (inactive).
Turning to `Cc1c(N(C)C)c(=O)n(-c2ccccc2)n1C`, the Potency entry in [1], in assay [2], in assay [3], in assay [4], in [6] and in assay [7] was “inactive” each time. For the same compound, the Potency entry in assay [9], in assay [10], in assay [13], in [19] and in assay [15] was “inactive” in each case. The compound was called inactive in assay [5], in assay [8], in assay [11] and in assay [14]. In addition, the max response in assay [12] was 8.84% (inactive) and 0.672% (inactive) and 6.67% (inactive).
Take `CC(=O)/C=C/C1=C(C)CCCC1(C)C`: the Potency entry in assay [2], in assay [3], in assay [6], in assay [7], in [9] and in assay [10] was “inactive” each time. The Potency entry in assay [13], in assay [18] and in assay [15] was “inactive” in each case. Besides, the call in [20], in assay [5], in assay [8], in [11] and in [14] was inactive. Further, the max response in assay [12] was -10% (inactive) and 2.42% (inactive) and 0.0931% (inactive).
As to `C[C@]12CC[C@@H]3c4ccc(O)cc4CC[C@H]3[C@@H]1CCC2=O`, the Potency result in [2], in [3], in assay [7], in assay [10], in assay [13] and in assay [15] was “inactive” in each case. The call in assay [20], in assay [5], in assay [8], in [11] and in assay [14] was inactive. In assay [9], the Potency was 49 µM (active) and inactive.
With `COc1cc2c(c(OC)c1OC)-c1ccc(OC)c(=O)cc1[C@@H](NC(C)=O)CC2`, the Potency in assay [2] was 48.4 µM (active) and inactive; in assay [6], 0.0243 µM (active); in assay [9] it was 34.3 µM (active) and inactive; in assay [12], 0.0216 µM (active); in assay [15], 54.3 µM (active) and inactive. The Potency entry in assay [3], in assay [4], in [7], in assay [10], in assay [13] and in assay [19] was “inactive” throughout. Also, the compound was classed as inactive in [20], in assay [5], in [8], in assay [11] and in [14].
`CCN(CC)CCOC(=O)c1ccc(N)cc1`: the Potency result in assay [1], in assay [2], in assay [3], in [16], in assay [6] and in assay [7] was “inactive” throughout. For the same compound, the Potency result in [9], in [10], in assay [13], in assay [18], in [19] and in [15] was “inactive” throughout. The activity change, positive = activation in assay [17] (at 42.5 µM (top of the series)) was 3.59% (inactive); in assay [17] (at 92.4 µM (top of the series)) it was 2.93% (inactive). Also, the call in [5], in assay [8], in assay [11] and in assay [14] was inactive. In assay [12], the max response was -6.53% (inactive) and -0.799% (inactive).
As for `NC(=O)N/N=C/c1ccc([N+](=O)[O-])o1`, the Potency entry in assay [1], in [2], in assay [3], in [6], in assay [7] and in assay [9] was “inactive” each time. The Potency entry in assay [10], in [13], in [18] and in assay [15] was “inactive” each time. Moreover, in assay [16], the Potency result was “inactive and 48.6 µM (active)”. The activity change, positive = activation was -13.7% (inactive) in assay [17] (at 42.5 µM (top of the series)); -3.25% (inactive) and -34% (inactive) in assay [17] (at 92.4 µM (top of the series)). Also, the call in assay [5], in [8], in [11] and in assay [14] was inactive. The max response in assay [12] is -0.165% (inactive).
Turning to `Cc1cccc(C)c1O`, the Potency result in assay [2], in assay [3], in assay [4], in [16], in assay [6] and in assay [7] was “inactive” each time. The Potency result in assay [9], in assay [10], in assay [13] and in assay [15] was “inactive” each time. In addition, the compound was called inactive in [20], in [5], in [8], in assay [11] and in assay [14]. The activity change, positive = activation in [17] (at 92.4 µM (top of the series)) was 7.32% (inactive) and 4.77% (inactive). Also, in assay [12], the max response is 9.86% (inactive) and 0.971% (inactive).
Consider `NC(=O)OCC(COC(N)=O)c1ccccc1`, for which the Potency entry in assay [1], in assay [2], in assay [3], in assay [4], in [6] and in assay [7] was “inactive” throughout. Moreover, the Potency result in assay [9], in assay [10], in assay [13] and in assay [15] was “inactive” each time. Moreover, the compound was classed as inactive in assay [5], in assay [8], in [11] and in assay [14]. In addition, in [12], the max response was 1.64% (inactive) and -0.593% (inactive).
Regarding `Nc1cccc(N)c1`, the Potency result in [2], in assay [3], in [6], in [7], in assay [9] and in assay [10] was “inactive” in each case. The Potency result in assay [13], in assay [18] and in [15] was “inactive” in each case. The outcome in [20], in assay [5], in assay [8], in [11] and in assay [14] was inactive. Besides, the max response in [12] was 6.95% (inactive) and 5.34% (inactive) and 0.651% (inactive).
